Assay outcomes (PubChem)
Shown are actives, neighbours in structure and some others; about 4.1% of the full set was active somewhere.
NALP1 inh = NALP1 inflammasome inhibitors in reconstituted yeast, colorimetric, S. cerevisiae, triplicate retest; AID 2071, 2009; 280,000 compounds, 0.61% hits; S. cerevisiae NALP1/ASC/caspase-1 growth, X-gal OD620, 72 h; inhibition, % at 10 µM; in the data active = inhibition mostly above about 24%, no sharp cut-off; inactive = mostly below about 32%
NALP3 yeast inh = NALP3 inflammasome inhibitors in reconstituted yeast, primary screen, luminescence, uHTS; AID 2825, 2010; 330,000 compounds, 0.39% hits; inhibition, % at 10 µM; Yeast reconstituted NLRP3/ASC/caspase-1, beta-gal luminescence, 24 h;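 active = inhibition of 50% or more; inactive = inhibition below 50%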
tim23-1 inh = growth inhibitors of tim23-1 mutant yeast, primary screen, luminescence, uHTS. S. cerevisiae tim23-1 growth, BacTiter-Glo luminescence, 24 h. inhibition, % at 20 µM. 330,000 compounds, 1.3% hits;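 active = growth inhibition of the mutant yeast at or above 50%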;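 note: temperature-sensitive mutant grown at 25 °C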
tim10-1 inh = growth inhibitors of tim10-1 mutant yeast, primary screen, luminescence, uHTS. 330,000 compounds, 2.2% hits. inhibition, % at 20 µM. S. cerevisiae tim10-1 ts strain growth, BacTiter-Glo, 24 h;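 active = inhibition of at least 40%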;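 note: mutant grown at 25 °C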
TIM10 inh = growth inhibitors of isogenic TIM10 control yeast, primary screen, counter-screen for tim10-1 yeast inhibitor project, luminescence, uHTS. inhibition, % at 10 µM. 330,000 compounds, 1.4% hits. AID 463195, 2010. S. cerevisiae TIM10 strain growth, BacTiter-Glo luminescence, 24 h;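 active = inhibition of 40% or more at the single tested concentration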;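 note: wild-type TIM10 isogenic control strain grown at permissive 25 °C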
tim10-1 conf = growth inhibitors of tim10-1 mutant yeast, confirmation, single concentration, luminescence, S. cerevisiae; 7,400 compounds, 56% hits; S. cerevisiae tim10-1 ts strain growth, BacTiter-Glo, 24 h; shares compounds with tim10-1 inh; inhibition, % at 20 µM;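 active = inhibition of yeast growth at or above a set limit in either of two repeat tests at 20 µM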;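 note: tim10-1 mutant grown at permissive 25 °C to find synthetic lethal compounds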
Each line names hits and unclear results; the compound was inactive in the other large screens (follow-up assays come after a bar, where shown).

CCc1ccc2[nH]c(=O)c(C3C(C#N)=C(N)Oc4c3ccc3cccnc43)cc2c1 (stereo unspecified)	tim10-1 inh 41.2 | tim10-1 conf inactive
CC(C)(C)c1ccc(C(=O)CC(Sc2ccc(Cl)cc2)C(=O)O)cc1 (stereo unspecified)	tim10-1 inh 41 | tim10-1 conf 51
CC(Oc1ccc(Cl)cc1)C(=O)N(C)CC(=O)Nc1ccc(N2CCOCC2)cc1 (stereo unspecified)	none
COc1ccc(CC(=O)OCC(=O)Nc2cccc(Cl)c2)cc1	none
COc1cc(/C=N/O)cc(Br)c1OCc1ccc(Cl)cc1	tim10-1 inh 44 | tim10-1 conf inactive
CCN(CC)C(=O)CSc1ncnc2sc(-c3ccccc3)cc12	tim10-1 inh 45.9 | tim10-1 conf inactive
Cc1nc(CS(=O)(=O)c2ccc(Cl)cc2)cc(N2CCOCC2)n1	none
Cc1ccc(S(=O)(=O)N2CCOCC2)cc1NC(=O)COC(=O)/C=C/c1ccc(F)cc1	none (no result: NALP1 inh)
COC(=O)c1ccc(CNC(=O)COC(=O)c2ccc(N(C)C)cc2)cc1	none
CCc1c(C)nc(SCC(=O)CC(=O)OC(C)C)c(C#N)c1C	tim10-1 inh 44.1 | tim10-1 conf inactive
O=C(Nc1ccccc1Oc1ccccc1)c1ccc(Br)o1	none
CN(C)c1ccc(C(=S)N2CCCC2)cc1Br	none
N#CC1=C(N)Oc2cc3c(cc2C1c1ccc(Cl)cc1)OCO3 (stereo unspecified)	tim10-1 inh 43.5 | tim10-1 conf inactive
O=C(c1ccc(-c2cccc([N+](=O)[O-])c2)o1)N1CCN(c2ccc([N+](=O)[O-])cc2)CC1	none (no result: NALP1 inh)
O=C(O)/C=C/c1ccc(Cn2ccnc2)cc1	none (no result: NALP1 inh)
COc1ccccc1C(=O)NC1CC(C)(C)NC(C)(C)C1	none
Cc1nn(Cc2ccc(Cl)cc2Cl)c(C)c1NC(=O)C1C2CCC(O2)C1C(=O)O (stereo unspecified)	tim10-1 inh 40.8 | tim10-1 conf inactive
COc1ccc(Cc2nnc(NC(=O)c3cccc(F)c3)s2)cc1OC	none
CC1(C)C2CCC(C2)C1C/C=N/NC(N)=S (stereo unspecified)	tim10-1 inh 45.6 | tim10-1 conf inactive
COC(=O)c1c(-c2ccc(Br)cc2)noc1N	tim10-1 inh 46 | tim10-1 conf inactive
C=CCN1CC(c2nc3ccccc3n2Cc2cccc3ccccc23)CC1=O (stereo unspecified)	tim10-1 inh 45.0 | tim10-1 conf inactive
CC(C)C[C@H](NC(=O)c1nc[nH]c1C(=O)N1CCN(C(=O)OC(C)(C)C)CC1)C(=O)OCc1ccccc1	none
O=C(Nc1ccc(F)cc1Cl)c1ccc2c(=O)n3c(nc2c1)CCC3	none (no result: NALP1 inh)
COc1ccc(/C=C/C(=O)N2CCCc3ccccc32)cc1	tim10-1 inh 46.6 | tim10-1 conf inactive
Cc1ccc(CSc2nnc(-c3cccs3)n2C)cc1	none
Cc1ccc(C)c(OC(=O)c2cccc(S(=O)(=O)N3CCN(C)CC3)c2)c1	tim10-1 inh 42 | tim10-1 conf inactive
COC(=O)c1c(NC(=O)Cn2cnc([N+](=O)[O-])n2)sc2c1CCC(C)C2 (stereo unspecified)	tim10-1 inh 49.9 | tim10-1 conf inactive
O=C(CSc1nc(-c2ccccc2)cs1)N1CCN(C(=O)c2ccco2)CC1	tim10-1 inh 43.7 | tim10-1 conf inactive
Fc1ccc(N/N=C/C=C/c2ccccc2)c(F)c1	tim10-1 inh 69 (no result: NALP1 inh) | tim10-1 conf 49
Cc1ccc(S(=O)(=O)/N=C2/C=C(C3C(=O)CC(C)(C)CC3=O)C(=O)c3ccccc32)cc1	tim10-1 inh 41.0 | tim10-1 conf inactive
CN(C)C(=C(C#N)C#N)N1CCN(c2ccc(Cl)c(Cl)c2)CC1	tim10-1 inh 41.9 | tim10-1 conf inactive
Cc1sc(NC(=O)c2cc(-c3ccccc3)nc3ccccc23)c(C(N)=O)c1C	tim10-1 inh 41 | tim10-1 conf inactive
Cc1cc(NC(=O)CN2C(=O)NC(C)(c3ccc(Cl)cc3)C2=O)no1 (stereo unspecified)	none
CCOc1ccc(NC(=O)c2cc3cc4ccc(C)cc4nc3o2)cc1	none
Nc1nc2ccc(S(=O)(=O)N3CCCCC3)cc2s1	tim10-1 inh 40.2 | tim10-1 conf inactive
Cc1onc(-c2ccccc2)c1C(=O)Nc1ccc(NC(=O)c2c(-c3ccccc3)noc2C)cc1	none (no result: NALP1 inh)
